{"source": "the supplement of paper PMC3334620", "note": "The full ranking holds about 33,000 sequences; the median of “E-score (-0.5 to 0.5)” is about -0.054, and the highest 2% start at about 0.35. The list comes from a sample in which the highest values are over-represented; it also holds similar and randomly drawn sequences."}
{"target": "T1, Stb5 (UniProt P38699)", "T1 sequence": "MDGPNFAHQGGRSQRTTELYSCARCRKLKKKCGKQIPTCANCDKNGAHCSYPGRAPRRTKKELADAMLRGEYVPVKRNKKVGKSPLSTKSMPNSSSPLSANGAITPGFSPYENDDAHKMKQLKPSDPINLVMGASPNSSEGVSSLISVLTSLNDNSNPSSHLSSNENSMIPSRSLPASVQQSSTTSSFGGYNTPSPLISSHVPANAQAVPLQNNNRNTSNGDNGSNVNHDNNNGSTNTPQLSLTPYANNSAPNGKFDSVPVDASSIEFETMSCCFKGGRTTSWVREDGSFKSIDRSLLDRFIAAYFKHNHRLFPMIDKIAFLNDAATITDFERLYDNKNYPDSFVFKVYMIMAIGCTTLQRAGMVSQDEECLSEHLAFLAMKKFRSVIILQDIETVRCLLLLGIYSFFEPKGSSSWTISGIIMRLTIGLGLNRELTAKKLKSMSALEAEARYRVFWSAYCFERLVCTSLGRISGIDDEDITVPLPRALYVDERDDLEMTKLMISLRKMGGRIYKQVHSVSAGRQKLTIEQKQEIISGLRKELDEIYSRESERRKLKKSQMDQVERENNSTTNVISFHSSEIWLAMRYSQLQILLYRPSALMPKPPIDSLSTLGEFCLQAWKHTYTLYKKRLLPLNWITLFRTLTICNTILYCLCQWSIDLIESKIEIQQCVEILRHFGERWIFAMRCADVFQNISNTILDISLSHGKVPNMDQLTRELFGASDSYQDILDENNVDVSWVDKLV", "assay": "PBM E-score (8-mer binding enrichment) (E-score (-0.5 to 0.5)); higher = stronger / more preferred TF binding", "settings": "protein concentration: 200 nM; construct: GST-full length", "summary_of_the_method": "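Universal all-10-mer Agilent arrays, double-stranded by primer extension on fresh or once-stripped slides, were probed with about 100-200 nM GST-tagged yeast transcription factors made by PURExpress. Fluorescent anti-GST detected bound protein, and masliner normalised the scans. E-scores from the Universal PBM Analysis Suite were given to each ungapped eight-base word pooled with its reverse complement.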"}
{"sequence": "CACCCCGG", "PBM E-score": 0.277}
{"sequence": "GGGTGTTA", "PBM E-score": 0.25}
{"sequence": "AGGCAATA", "PBM E-score": -0.0408}
{"sequence": "TGTAGCAA", "PBM E-score": -0.0607}
{"sequence": "ACGCTCCG", "PBM E-score": 0.174}
{"sequence": "ATCCGGAC", "PBM E-score": 0.258}
{"sequence": "ACACTATG", "PBM E-score": -0.13}
{"sequence": "ATCGGTCA", "PBM E-score": 0.208}
{"sequence": "ATAAAAGA", "PBM E-score": 0.0611}
{"sequence": "CTTGGCAC", "PBM E-score": -0.106}
{"sequence": "GGCGGGGA", "PBM E-score": 0.366}
{"sequence": "CCCGACAG", "PBM E-score": 0.305}
{"sequence": "CCTTATCC", "PBM E-score": 0.00435}
{"sequence": "CTGACCAA", "PBM E-score": -0.176}
{"sequence": "CGACGGTA", "PBM E-score": 0.352}
{"sequence": "ATACCGGC", "PBM E-score": 0.304}
{"sequence": "CACCGCTG", "PBM E-score": 0.405}
{"sequence": "AGGGCCTA", "PBM E-score": 0.0959}
{"sequence": "CCCTGCAG", "PBM E-score": -0.0201}
{"sequence": "CAAAAGAG", "PBM E-score": -0.072}
{"sequence": "AGGTGTTG", "PBM E-score": -0.0336}
{"sequence": "CGGCCATA", "PBM E-score": 0.376}
{"sequence": "ATGTCCGC", "PBM E-score": 0.443}
{"sequence": "CCATTCTC", "PBM E-score": -0.126}
{"sequence": "ACGCCGGA", "PBM E-score": 0.343}
{"sequence": "CGTGTTAG", "PBM E-score": 0.0849}
{"sequence": "CTTCAAAG", "PBM E-score": -0.124}
{"sequence": "TATGTGAA", "PBM E-score": -0.344}
{"sequence": "AAGACCGC", "PBM E-score": 0.443}
{"sequence": "CACCGAAC", "PBM E-score": 0.366}
{"sequence": "ACTCTCTA", "PBM E-score": -0.205}
{"sequence": "ACCAGCGA", "PBM E-score": 0.0766}
{"sequence": "ATGTGGTC", "PBM E-score": -0.168}
{"sequence": "ATTAGTCC", "PBM E-score": 0.248}
{"sequence": "AACGGACT", "PBM E-score": 0.38}
{"sequence": "CAGGCCGC", "PBM E-score": 0.187}
{"sequence": "CACGTCAG", "PBM E-score": -0.163}
{"sequence": "AGATTTTA", "PBM E-score": 0.0159}
{"sequence": "ACGGAGCG", "PBM E-score": 0.299}
{"sequence": "ATAAGACC", "PBM E-score": 0.397}
{"sequence": "CGGGCTCC", "PBM E-score": 0.0609}
{"sequence": "GCCAAGGA", "PBM E-score": -0.0748}
{"sequence": "AACCTTGC", "PBM E-score": -0.0575}
{"sequence": "ACCGGCAA", "PBM E-score": 0.241}
{"sequence": "TCGAATCA", "PBM E-score": -0.163}
{"sequence": "ACCAGGCA", "PBM E-score": -0.187}
{"sequence": "ATCGGGGC", "PBM E-score": 0.356}
{"sequence": "CGTGTAAC", "PBM E-score": 0.134}
{"sequence": "CTTCAGTC", "PBM E-score": -0.0437}
{"sequence": "TCGGCCCA", "PBM E-score": 0.105}
{"sequence": "AGTTCCGC", "PBM E-score": 0.361}
{"sequence": "CCAAGAGG", "PBM E-score": -0.138}
{"sequence": "GACGCCGC", "PBM E-score": 0.406}
{"sequence": "CGCGTCAC", "PBM E-score": -0.194}
{"sequence": "ACAAAGAG", "PBM E-score": -0.148}
{"sequence": "GACGGTGC", "PBM E-score": 0.392}
{"sequence": "CTGACTTC", "PBM E-score": 0.00183}
{"sequence": "GCGGCACA", "PBM E-score": 0.173}
{"sequence": "ACACCGAA", "PBM E-score": 0.386}
{"sequence": "GGCTCTTA", "PBM E-score": 0.0283}
{"sequence": "GGGACCTA", "PBM E-score": 0.138}
{"sequence": "ATATACCG", "PBM E-score": 0.34}
{"sequence": "GGACAAAC", "PBM E-score": 0.0886}
{"sequence": "GGTGTAAC", "PBM E-score": 0.381}
{"sequence": "AATGTCCG", "PBM E-score": 0.438}
{"sequence": "ATCGGTGC", "PBM E-score": 0.324}
{"sequence": "ATAATACC", "PBM E-score": 0.368}
{"sequence": "AGTCGGTA", "PBM E-score": 0.36}
{"sequence": "GGGTGTCA", "PBM E-score": -0.073}
{"sequence": "CCCCCGCC", "PBM E-score": 0.313}
{"sequence": "ATGCGTTG", "PBM E-score": -0.0346}
{"sequence": "ACAGGATC", "PBM E-score": -0.312}
{"sequence": "ACCCGACG", "PBM E-score": 0.287}
{"sequence": "AACATATT", "PBM E-score": -0.109}
{"sequence": "ACTCCGCA", "PBM E-score": 0.259}
{"sequence": "CCGGGTCA", "PBM E-score": 0.176}
{"sequence": "CGTTCGGA", "PBM E-score": 0.243}
{"sequence": "ACCCCCCC", "PBM E-score": -0.295}
{"sequence": "GACTTCCA", "PBM E-score": -0.177}
{"sequence": "AAGCGGAG", "PBM E-score": 0.252}
{"sequence": "CCCGCTAC", "PBM E-score": 0.216}
{"sequence": "CAAAATCG", "PBM E-score": -0.0979}
{"sequence": "GCACCGCC", "PBM E-score": 0.377}
{"sequence": "CCCGACCC", "PBM E-score": 0.247}
{"sequence": "ACCCACGT", "PBM E-score": -0.257}
{"sequence": "CGCCGATA", "PBM E-score": 0.36}
